# From the supplement of paper PMC8728848
# About 410 targets per protein were measured; listed, in parts, are those with the strongest signals and a random draw of the rest.
# B1: Nc3LysM (protein)
# chain: QFTVPPDTTAEPNTIKTCTWWHVAGSGDSCTSIASTYGITSEQFARWDMETTDSPKNPSVATACKLTVGNSYCIENNFGQDDPPTPSISSSTLIGTATTSTTASTTTGNGISTPTPIQEGMETATTTTSSGNGITTPTPTQAGMETVGNCDRFHLVKSGDQCGTIASTYGITLANFYSWNPAVGTSCQSLWLDTYVCVRTIGFVPPKTTTTTTKKPTSTTSAGGVATPTPTQPGMETVSGCKKFHKGRGNVSTVASGDQCGTIATRYGISLANFYSWNPAVGSSCQTLWLDYYVCVGR
# Columns and labels:
# Assay in all cases: glycan array binding signal (z-score within array); higher = stronger binding
# Conditions in all cases: glycan notation: IUPAC condensed, linker removed
# [1] = molecular target: GlcNAc(b1-2)[GlcNAc(b1-6)]Man(a1-6)[GlcNAc(b1-2)Man(a1-3)]Man(b1-4)GlcNAc(b1-4)[Fuc(a1-6)]GlcNAc
# In short: (§1)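 The binding signal is a Z-score computed within each array and averaged over linkers. Arrays of the same protein sequence at different concentrations or buffers were also averaged together. Data originate from 3228 arrays in the Consortium for Functional Glycomics database, kept only where the protein sequence was available.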
# GlcNAc(b1-3)Gal(b1-4)Glc = molecular target: GlcNAc(b1-3)Gal(b1-4)Glc
# In short: as §1
# [2] = molecular target: GlcNAc(b1-3)Gal(b1-4)GlcNAc(b1-3)Gal(b1-4)GlcNAc(b1-3)Gal(b1-4)GlcNAc(b1-2)Man(a1-3)[GlcNAc(b1-3)Gal(b1-4)GlcNAc(b1-3)Gal(b1-4)GlcNAc(b1-3)Gal(b1-4)GlcNAc(b1-2)Man(a1-6)]Man(b1-4)GlcNAc(b1-4)GlcNAc
# In short: as §1
# [3] = molecular target: GlcNAc(b1-3)Gal(b1-4)GlcNAc(b1-3)Gal(b1-4)GlcNAc(b1-3)Gal(b1-4)GlcNAc(b1-3)Gal(b1-4)GlcNAc(b1-2)Man(a1-3)[GlcNAc(b1-3)Gal(b1-4)GlcNAc(b1-3)Gal(b1-4)GlcNAc(b1-3)Gal(b1-4)GlcNAc(b1-3)Gal(b1-4)GlcNAc(b1-2)Man(a1-6)]Man(b1-4)GlcNAc(b1-4)GlcNAc
# In short: as §1
# [4] = molecular target: GlcNAc(b1-3)Gal(b1-4)GlcNAc(b1-6)[GlcNAc(b1-3)]Gal(b1-4)GlcNAc
# In short: as §1
# GlcNAc(b1-3)GalNAc = molecular target: GlcNAc(b1-3)GalNAc
# In short: as §1
# [5] = molecular target: GlcNAc(b1-4)GlcNAc(b1-4)GlcNAc
# In short: as §1
# [6] = molecular target: GlcNAc(b1-4)GlcNAc(b1-4)GlcNAc(b1-4)GlcNAc(b1-4)GlcNAc
# In short: as §1
# [7] = molecular target: GlcNAc(b1-4)GlcNAc(b1-4)GlcNAc(b1-4)GlcNAc(b1-4)GlcNAc(b1-4)GlcNAc
# In short: as §1
# [8] = molecular target: Man(a1-3)[Man(a1-6)]Man(b1-4)GlcNAc(b1-4)[Fuc(a1-6)]GlcNAc
# In short: as §1
# [9] = molecular target: Neu5Ac(a2-3)Gal(b1-3)GlcNAc(b1-2)[Neu5Ac(a2-3)Gal(b1-3)GlcNAc(b1-4)]Man(a1-6)[Neu5Ac(a2-3)Gal(b1-3)GlcNAc(b1-2)Man(a1-3)]Man(b1-4)GlcNAc(b1-4)GlcNAc
# In short: as §1
# [10] = molecular target: Neu5Ac(a2-3)Gal(b1-3)[Neu5Ac(a2-6)]GlcNAc(b1-3)[Fuc(a1-3)[Gal(b1-4)]GlcNAc(b1-6)]Gal(b1-4)Glc
# In short: as §1
# [11] = molecular target: Neu5Ac(a2-3)Gal(b1-4)[Fuc(a1-3)]GlcNAc(b1-3)Gal(b1-4)GlcNAc
# In short: as §1
# [12] = molecular target: Neu5Ac(a2-3)Gal(b1-4)[Fuc(a1-3)]GlcNAc(b1-6)[Gal(b1-3)]GalNAc
# In short: as §1
# [13] = molecular target: Neu5Ac(a2-3)[GalNAc(b1-4)]Gal(b1-4)GlcNAc
# In short: as §1
# [14] = molecular target: Neu5Ac(a2-6)Gal(b1-3)GlcNAc(b1-3)[Gal(b1-4)GlcNAc(b1-6)]Gal(b1-4)Glc
# In short: as §1
# [15] = molecular target: Neu5Ac(a2-6)Gal(b1-4)GlcNAc(b1-2)Man(a1-3)Man(b1-4)GlcNAc(b1-4)GlcNAc
# In short: as §1
# [16] = molecular target: Neu5Ac(a2-6)Gal(b1-4)GlcNAc(b1-2)Man(a1-6)[GlcNAc(b1-2)Man(a1-3)]Man(b1-4)GlcNAc(b1-4)GlcNAc
# In short: as §1
# [17] = molecular target: Neu5Ac(a2-6)Gal(b1-4)GlcNAc(b1-3)Gal(b1-4)GlcNAc(b1-3)[Neu5Ac(a2-6)Gal(b1-4)GlcNAc(b1-3)Gal(b1-4)GlcNAc(b1-6)]GalNAc
# In short: as §1
# [18] = molecular target: Neu5Ac(a2-6)Gal(b1-4)GlcNAc(b1-3)Gal(b1-4)GlcNAc(b1-6)[Gal(b1-3)]GalNAc
# In short: as §1
# Neu5Ac(a2-6)GalNAc = molecular target: Neu5Ac(a2-6)GalNAc
# In short: as §1
# [19] = molecular target: Neu5Ac(a2-6)GlcNAc(b1-4)GlcNAc(b1-4)GlcNAc
# In short: as §1
# [20] = molecular target: Neu5Ac(a2-8)Neu5Ac(a2-3)Gal(b1-3)GalNAc(b1-4)[Neu5Ac(a2-8)Neu5Ac(a2-3)]Gal(b1-4)Glc
# In short: as §1
# [21] = molecular target: Neu5Ac(a2-8)Neu5Ac(a2-8)Neu5Ac(a2-3)[Gal(b1-3)GalNAc(b1-4)]Gal(b1-4)Glc
# In short: as §1
# [22] = molecular target: Neu5Ac(a2-8)Neu5Ac(a2-8)Neu5Ac(a2-3)[GalNAc(b1-4)]Gal(b1-4)Glc
# In short: as §1
binder,measurement,setting,value
B1,glycan array binding signal (z-score),[1],-0.037
same,glycan array binding signal (z-score),GlcNAc(b1-3)Gal(b1-4)Glc,-0.132
same,glycan array binding signal (z-score),[2],-0.013
same,glycan array binding signal (z-score),[3],-0.036
same,glycan array binding signal (z-score),[4],0.184
same,glycan array binding signal (z-score),GlcNAc(b1-3)GalNAc,0.056
same,glycan array binding signal (z-score),[5],2.52
same,glycan array binding signal (z-score),[6],17.3
same,glycan array binding signal (z-score),[7],16.7
same,glycan array binding signal (z-score),[8],0.04
same,glycan array binding signal (z-score),[9],0.123
same,glycan array binding signal (z-score),[10],-0.004
same,glycan array binding signal (z-score),[11],0.009
same,glycan array binding signal (z-score),[12],-0.127
same,glycan array binding signal (z-score),[13],-0.172
same,glycan array binding signal (z-score),[14],-0.162
same,glycan array binding signal (z-score),[15],0.14
same,glycan array binding signal (z-score),[16],0.31
same,glycan array binding signal (z-score),[17],0.111
same,glycan array binding signal (z-score),[18],-0.099
same,glycan array binding signal (z-score),Neu5Ac(a2-6)GalNAc,0.071
same,glycan array binding signal (z-score),[19],-0.143
same,glycan array binding signal (z-score),[20],-0.231
same,glycan array binding signal (z-score),[21],0.394
same,glycan array binding signal (z-score),[22],-0.059
